# According to publication PMC7862700, “An all-to-all approach to the identification of sequence-specific readers for epigenetic DNA modifications on cytosine”:
# Experiments:
# Assay in all cases: DAPPL (digital affinity profiling via proximity ligation, sequencing); 10 mM Tris-HCl pH 7.5, 50 mM NaCl, 1 mM DTT, 4% glycerol, room temperature, 30 min; GST-TFs on glutathione beads, 16-mer random dsDNA library, 0.1% formaldehyde crosslink after washing; high values mean tight binding
# Details in all cases: protein: recombinant; tags: N-terminal GST; dsDNA, one strand shown
# FLI1 = target: T1, FLI1 (Homo sapiens, UniProt Q01543 1-452)
# T1 sequence: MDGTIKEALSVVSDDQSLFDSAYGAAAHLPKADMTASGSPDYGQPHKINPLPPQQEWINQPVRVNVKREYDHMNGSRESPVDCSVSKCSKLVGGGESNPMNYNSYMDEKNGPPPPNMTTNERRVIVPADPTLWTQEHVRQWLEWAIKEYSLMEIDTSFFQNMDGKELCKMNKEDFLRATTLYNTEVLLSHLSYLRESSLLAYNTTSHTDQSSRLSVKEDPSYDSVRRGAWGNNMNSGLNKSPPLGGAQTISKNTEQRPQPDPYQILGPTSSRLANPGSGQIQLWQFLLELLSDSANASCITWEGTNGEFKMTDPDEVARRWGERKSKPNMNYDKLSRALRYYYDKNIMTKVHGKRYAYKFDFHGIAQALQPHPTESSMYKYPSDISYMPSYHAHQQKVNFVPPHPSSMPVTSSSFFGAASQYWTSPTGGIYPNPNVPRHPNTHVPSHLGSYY
# In short: (§1)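 Binding signal is defined as a hexamer's read frequency for one factor over its frequency for the tag-only sample. To obtain reads, GST-fused human transcription factors were expressed in yeast, captured on glutathione beads, barcoded with DNA and pooled with that sample. Pools met 200 nmole of a 16-mer random double-stranded DNA library in Tris/NaCl/DTT/glycerol buffer for 30 min at room temperature before washing, 0.1% formaldehyde crosslinking, proximity ligation (BsaI/T4 ligase, 1 h, 37 °C), PCR and Illumina NextSeq500 sequencing.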
# ELK1 = target: T2, ELK1 (Homo sapiens, UniProt P19419 1-428)
# T2 sequence: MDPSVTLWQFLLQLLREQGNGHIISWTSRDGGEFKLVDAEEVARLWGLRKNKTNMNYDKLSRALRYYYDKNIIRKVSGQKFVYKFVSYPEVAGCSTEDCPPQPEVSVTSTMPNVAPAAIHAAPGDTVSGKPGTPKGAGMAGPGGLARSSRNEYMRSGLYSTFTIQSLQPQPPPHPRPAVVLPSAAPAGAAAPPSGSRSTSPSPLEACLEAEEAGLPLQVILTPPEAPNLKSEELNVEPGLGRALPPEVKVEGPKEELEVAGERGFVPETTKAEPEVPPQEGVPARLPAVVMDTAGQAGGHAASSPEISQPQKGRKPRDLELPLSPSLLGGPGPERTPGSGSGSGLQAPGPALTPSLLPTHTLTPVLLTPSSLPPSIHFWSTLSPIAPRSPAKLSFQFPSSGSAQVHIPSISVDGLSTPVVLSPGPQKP
# In short: as §1
# GABPA = target: T3, GABPA (Homo sapiens, UniProt Q06546 1-454)
# T3 sequence: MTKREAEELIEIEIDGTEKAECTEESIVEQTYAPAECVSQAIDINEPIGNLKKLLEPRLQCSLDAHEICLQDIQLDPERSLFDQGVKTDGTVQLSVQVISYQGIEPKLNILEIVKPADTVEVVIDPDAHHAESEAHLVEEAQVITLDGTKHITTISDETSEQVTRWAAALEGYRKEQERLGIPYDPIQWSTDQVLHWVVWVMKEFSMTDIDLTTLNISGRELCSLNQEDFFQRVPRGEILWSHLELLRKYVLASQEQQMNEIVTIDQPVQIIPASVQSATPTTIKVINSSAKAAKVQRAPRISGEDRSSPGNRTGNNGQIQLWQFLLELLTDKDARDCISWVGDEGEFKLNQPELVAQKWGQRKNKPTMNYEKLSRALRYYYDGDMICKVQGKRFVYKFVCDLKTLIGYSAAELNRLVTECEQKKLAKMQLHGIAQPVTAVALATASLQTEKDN
# In short: as §1
# ERG = target: T4, ERG (Homo sapiens, UniProt P11308 1-479)
# T4 sequence: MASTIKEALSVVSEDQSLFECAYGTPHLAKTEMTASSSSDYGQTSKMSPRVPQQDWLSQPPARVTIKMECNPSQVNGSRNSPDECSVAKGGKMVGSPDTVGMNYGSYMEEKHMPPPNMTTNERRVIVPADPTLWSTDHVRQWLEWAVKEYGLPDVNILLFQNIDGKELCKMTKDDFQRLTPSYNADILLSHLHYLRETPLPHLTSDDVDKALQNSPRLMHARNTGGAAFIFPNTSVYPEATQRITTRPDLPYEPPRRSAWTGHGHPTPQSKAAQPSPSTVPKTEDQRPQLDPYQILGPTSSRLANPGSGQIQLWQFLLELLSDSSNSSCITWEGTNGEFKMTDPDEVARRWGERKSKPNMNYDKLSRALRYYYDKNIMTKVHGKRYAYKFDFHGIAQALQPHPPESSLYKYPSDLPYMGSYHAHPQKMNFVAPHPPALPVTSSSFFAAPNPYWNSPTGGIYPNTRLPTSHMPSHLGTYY
# In short: as §1
# ELF1 = ELF1 (Homo sapiens, UniProt P32519 1-619)
# In short: as §1
# EHF = target: T5, EHF (Homo sapiens, UniProt Q9NZC4 1-300)
# T5 sequence: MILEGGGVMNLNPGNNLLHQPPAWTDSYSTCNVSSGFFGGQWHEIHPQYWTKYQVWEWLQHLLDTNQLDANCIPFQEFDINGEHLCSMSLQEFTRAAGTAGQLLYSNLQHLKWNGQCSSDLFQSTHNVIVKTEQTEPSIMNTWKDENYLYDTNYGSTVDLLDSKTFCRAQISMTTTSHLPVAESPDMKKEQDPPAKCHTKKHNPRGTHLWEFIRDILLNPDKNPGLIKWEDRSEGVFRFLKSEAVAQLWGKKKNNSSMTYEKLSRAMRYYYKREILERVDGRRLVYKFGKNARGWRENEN
# In short: as §1
# SPI1 = SPI1 (Homo sapiens, UniProt P17947 1-270)
# In short: as §1
# SPIB = SPIB (Homo sapiens, UniProt Q01892 1-262)
# In short: as §1
# ELK3 = target: T6, ELK3 (Homo sapiens, UniProt P41970 1-407)
# T6 sequence: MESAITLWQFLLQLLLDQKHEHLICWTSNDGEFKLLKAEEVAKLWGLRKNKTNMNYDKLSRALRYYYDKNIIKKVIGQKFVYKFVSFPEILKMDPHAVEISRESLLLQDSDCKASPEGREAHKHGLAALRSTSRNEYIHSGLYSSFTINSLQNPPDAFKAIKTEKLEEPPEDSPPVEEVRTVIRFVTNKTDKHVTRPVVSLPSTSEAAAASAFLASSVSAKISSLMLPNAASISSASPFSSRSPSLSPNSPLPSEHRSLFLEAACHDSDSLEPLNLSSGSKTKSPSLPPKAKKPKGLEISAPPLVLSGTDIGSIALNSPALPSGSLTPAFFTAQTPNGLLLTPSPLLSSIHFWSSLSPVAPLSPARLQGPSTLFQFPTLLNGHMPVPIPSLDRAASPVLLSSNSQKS
# In short: as §1
# Chain of ELF1 (P32519 whole entry): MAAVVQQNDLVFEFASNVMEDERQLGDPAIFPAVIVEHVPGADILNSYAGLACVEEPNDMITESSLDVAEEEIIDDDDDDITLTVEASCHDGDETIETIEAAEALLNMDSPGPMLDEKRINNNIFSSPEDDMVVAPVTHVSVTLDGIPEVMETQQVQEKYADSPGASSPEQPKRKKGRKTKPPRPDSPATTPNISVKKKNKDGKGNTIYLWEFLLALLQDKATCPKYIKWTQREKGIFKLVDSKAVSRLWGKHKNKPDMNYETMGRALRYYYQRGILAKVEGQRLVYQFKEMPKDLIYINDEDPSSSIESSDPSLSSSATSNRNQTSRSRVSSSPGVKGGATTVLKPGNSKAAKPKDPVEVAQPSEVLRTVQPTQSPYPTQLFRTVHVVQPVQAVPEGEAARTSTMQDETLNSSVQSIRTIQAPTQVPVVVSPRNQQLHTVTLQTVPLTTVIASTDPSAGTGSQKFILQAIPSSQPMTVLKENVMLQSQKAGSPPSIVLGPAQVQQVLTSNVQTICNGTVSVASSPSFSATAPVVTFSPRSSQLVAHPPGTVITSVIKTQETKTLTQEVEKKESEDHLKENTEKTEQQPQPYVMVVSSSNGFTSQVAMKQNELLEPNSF
# Chain of SPIB (Q01892 whole entry): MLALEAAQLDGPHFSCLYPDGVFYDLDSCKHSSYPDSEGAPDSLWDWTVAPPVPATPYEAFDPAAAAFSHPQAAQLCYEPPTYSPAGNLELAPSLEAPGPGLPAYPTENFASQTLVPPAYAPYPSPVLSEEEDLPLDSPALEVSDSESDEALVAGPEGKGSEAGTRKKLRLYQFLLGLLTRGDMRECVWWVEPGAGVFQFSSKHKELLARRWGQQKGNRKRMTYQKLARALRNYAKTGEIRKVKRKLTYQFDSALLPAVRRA
Sequence,binding signal (FLI1),binding signal (ELK1),binding signal (GABPA),binding signal (ERG),binding signal (ELF1),binding signal (EHF),binding signal (SPI1),binding signal (SPIB),binding signal (ELK3)
AACTCT,"1.32 fold enrichment (6-mer frequency, TF over GST control)","1.37 fold enrichment (6-mer frequency, TF over GST control)","1.31 fold enrichment (6-mer frequency, TF over GST control)","1.33 fold enrichment (6-mer frequency, TF over GST control)","1.5 fold enrichment (6-mer frequency, TF over GST control)","1.33 fold enrichment (6-mer frequency, TF over GST control)","1.28 fold enrichment (6-mer frequency, TF over GST control)","1.28 fold enrichment (6-mer frequency, TF over GST control)","1.26 fold enrichment (6-mer frequency, TF over GST control)"
CCAATA,"1.24 fold enrichment (6-mer frequency, TF over GST control)","1.17 fold enrichment (6-mer frequency, TF over GST control)","1.25 fold enrichment (6-mer frequency, TF over GST control)","1.26 fold enrichment (6-mer frequency, TF over GST control)","1.25 fold enrichment (6-mer frequency, TF over GST control)","1.25 fold enrichment (6-mer frequency, TF over GST control)","1.2 fold enrichment (6-mer frequency, TF over GST control)","1.24 fold enrichment (6-mer frequency, TF over GST control)","1.28 fold enrichment (6-mer frequency, TF over GST control)"
ACTACG,"1.33 fold enrichment (6-mer frequency, TF over GST control)","1.28 fold enrichment (6-mer frequency, TF over GST control)","1.32 fold enrichment (6-mer frequency, TF over GST control)","1.24 fold enrichment (6-mer frequency, TF over GST control)","1.34 fold enrichment (6-mer frequency, TF over GST control)","1.36 fold enrichment (6-mer frequency, TF over GST control)","1.26 fold enrichment (6-mer frequency, TF over GST control)","1.47 fold enrichment (6-mer frequency, TF over GST control)","1.32 fold enrichment (6-mer frequency, TF over GST control)"
ATTTAT,"1.41 fold enrichment (6-mer frequency, TF over GST control)","1.48 fold enrichment (6-mer frequency, TF over GST control)","1.35 fold enrichment (6-mer frequency, TF over GST control)","1.33 fold enrichment (6-mer frequency, TF over GST control)","1.32 fold enrichment (6-mer frequency, TF over GST control)","1.45 fold enrichment (6-mer frequency, TF over GST control)","1.43 fold enrichment (6-mer frequency, TF over GST control)","1.46 fold enrichment (6-mer frequency, TF over GST control)","1.49 fold enrichment (6-mer frequency, TF over GST control)"
AACTTT,"1.38 fold enrichment (6-mer frequency, TF over GST control)","1.27 fold enrichment (6-mer frequency, TF over GST control)","1.17 fold enrichment (6-mer frequency, TF over GST control)","1.16 fold enrichment (6-mer frequency, TF over GST control)","1.23 fold enrichment (6-mer frequency, TF over GST control)","1.18 fold enrichment (6-mer frequency, TF over GST control)","1.23 fold enrichment (6-mer frequency, TF over GST control)","1.32 fold enrichment (6-mer frequency, TF over GST control)","1.2 fold enrichment (6-mer frequency, TF over GST control)"
TTGATG,"1.45 fold enrichment (6-mer frequency, TF over GST control)","1.82 fold enrichment (6-mer frequency, TF over GST control)","1.72 fold enrichment (6-mer frequency, TF over GST control)","1.61 fold enrichment (6-mer frequency, TF over GST control)","1.64 fold enrichment (6-mer frequency, TF over GST control)","1.65 fold enrichment (6-mer frequency, TF over GST control)","1.51 fold enrichment (6-mer frequency, TF over GST control)","1.62 fold enrichment (6-mer frequency, TF over GST control)","1.52 fold enrichment (6-mer frequency, TF over GST control)"
CCTTGA,"1.26 fold enrichment (6-mer frequency, TF over GST control)","1.26 fold enrichment (6-mer frequency, TF over GST control)","1.24 fold enrichment (6-mer frequency, TF over GST control)","1.27 fold enrichment (6-mer frequency, TF over GST control)","1.25 fold enrichment (6-mer frequency, TF over GST control)","1.23 fold enrichment (6-mer frequency, TF over GST control)","1.17 fold enrichment (6-mer frequency, TF over GST control)","1.24 fold enrichment (6-mer frequency, TF over GST control)","1.4 fold enrichment (6-mer frequency, TF over GST control)"
ATCCGC,"1.82 fold enrichment (6-mer frequency, TF over GST control)","1.86 fold enrichment (6-mer frequency, TF over GST control)","1.57 fold enrichment (6-mer frequency, TF over GST control)","1.93 fold enrichment (6-mer frequency, TF over GST control)","1.76 fold enrichment (6-mer frequency, TF over GST control)","1.82 fold enrichment (6-mer frequency, TF over GST control)","1.74 fold enrichment (6-mer frequency, TF over GST control)","1.82 fold enrichment (6-mer frequency, TF over GST control)","2.04 fold enrichment (6-mer frequency, TF over GST control)"
